The values below come from PubChem BioAssay (NCI).

This is part of a sample that, as a whole, favours compounds with a hit. Of some 83,000 tested, about 20% had one in any assay.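 Step 1: grow cells in 96-well plates. Step 2: add test compound at a single concentration. Step 3: incubate 48 h. Step 4: record percent growth.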 Unmarked numbers belong to inactive results. Active and inactive are the calls of the source. Rule for the calls: active = growth percent below 10; inactive = the rest.

In this assay the test system is HL-60(TB) leukemia. Briefly: NCI-60 one-dose screen, 48 h (100 = growth as untreated, 0 = no growth, -100 = all killed). The note with it: 10 µM unless noted.
Turning to `Fc1ccc(-c2nnc(-c3c(-c4ccc(F)cc4)nc4ccccn34)o2)cc1`, the growth was 103%.
For `COc1c(F)cc(-n2c(C(=O)N3CC(F)C3)cc3cccnc32)cc1F`, the growth is 98.3%.
`CC/C(=C(\c1ccc(OCCN2CCCCCCC2)cc1)c1ccc(OC(=O)C2CCCCC2)cc1)c1ccc(Cl)cc1`: the growth is 77.8%.
As for `CC(=O)c1ccc(Cc2ccc(C(C)=O)s2)s1`, the figure is 86.5%.
As to `COc1ccc(-c2cncnc2N)cc1OC`, the growth is 95.8%.
For `NC(N)=N/N=C(/c1ccccc1)c1ccc(N)cc1`, the growth is 98.1%.
Then `COc1cc(-c2nn(-c3ccc(Br)cc3)cc2C(=O)O)ccc1O`, with 82.8%.
As for `CCN(CC)c1ccc(Nc2ccc(CC(=O)c3ccccc3)cc2)cc1`, the figure is 97.9%.
`CCc1cccc(C)c1NC(=O)c1sc2nc3c(cc2c1N)CCCCC3`: the growth is -10.5% (active).
For the compound `CNc1nc2c(s1)C(c1cc(F)ccc1F)CC(=O)N2` (stereo not given), the growth was 46.7%.
As for `N=c1ccc2nc3ccc(N)cc3sc-2c1`, the growth is 0.816% (active).
Then `COC(=O)CSc1ccc(Cl)cc1`, with 83.8%; and `C=C(c1ccc(C(=O)O)c(F)c1)c1cc2c(cc1C)C(C)(C)C=CC2(C)C`, with 86.3%.
Then `C=CCOc1ccc2c(c1)CC[C@@H]1[C@@H]2CC[C@]2(C)C(=O)/C(=N/O)C[C@@H]12`, with -28.4% (active); and `Cc1cnc2nc(-c3ccc(N(C)C)cc3)cn2c1`, with 90.7%.
In the case of `N#C/C(=C\c1ccc(-c2ccc(F)cc2)o1)c1nc(-c2ccco2)cs1`, the growth is 98%.
Turning to `Cc1[nH]n(-c2ccccc2)c2nc3nncc3c(-c3ccc(Cl)cc3)c12`, the growth is 110%.
Take `CC1(C)C(N)=Nc2cc(OCCCN3Cc4ccc(OCCc5cn(CC(=O)N6CCC(CCN7CCCC7)CC6)nn5)cc4C3)c(OCC3CC3)cc21`: the growth is 97.3%.
Then `CCOC(=O)c1cc(C(=O)c2cc(OC)cc(OC)c2)n2ccccc12`, with -13.9% (active); and `CC(C)(N)COS(=O)(=O)O`, with 94.4%.
As to `Cc1nc(Nc2nc3ccccc3o2)nc(-c2cccc([N+](=O)[O-])c2)c1C(=O)Nc1ccc(F)c(Cl)c1`, the growth was -22.1% (active).
As to `Cc1c(C(N)=O)sc2ncn(Cc3ccccc3)c(=O)c12`, the growth is 118%.
As for `CCN(CC)CCNc1c(C)cc(CO)c(Cl)c1C`, the figure is 107%.
Then `C[n+]1c2ccccc2c(Nc2ccc(NS(=O)(=O)CCCCN=C(N)N)cc2)c2ccc(N)cc21`, with 16.7%.
Consider `O=[N+]([O-])c1ccccc1Nc1ccc2ccccc2c1`, for which the growth is 93.5%.
Regarding `COc1ccc(C(=O)/C=C/c2ccc(/C=C/c3cc(OC)c(OC)c(OC)c3)cc2)cc1`, the growth is 21.5%.
In the case of `O=C(NS(=O)(=O)c1ccccc1)n1cc(-c2ccncc2)c(-c2ccc(Cl)c(O)c2)n1`, the growth is 94%.
As for `CSc1ccc(-c2cc(-c3ccc(NC(=O)CCCN4CCCC4)cc3)nc(-c3ccc(NC(=O)CCCN4CCCC4)cc3)c2)cc1`, the figure is 60.8%; as for `N#CC1c2ccccc2C=CN1C(=O)N(c1ccccc1)c1ccccc1` (stereo not given), -8.07% (active).
For `CC(C)(C)n1cc(-c2ccnc(NCCNS(=O)(=O)c3ccc(O)cc3)c2)c(-c2cccc(O)c2)n1`, the growth is 101%.
`COc1ccncc1S(=O)(=O)NC(=O)Nc1ccc(Cl)c(Cl)c1`: the growth was 84.8%.
Take `Cc1cnc(NC(=O)C(Cc2ccccc2)NC(=O)c2ccccc2)s1` (stereo not given): the growth is 38.7%.
As to `O=C(O)c1cn(C2CC2)c2cc(N3CCN(C(=O)Nc4nc(-c5ccc(Br)cc5)cs4)CC3)c(F)cc2c1=O`, the growth is -2.62% (active).
Turning to `Cn1cnc([N+](=O)[O-])c1Sc1nnc(-c2ccccc2)c(-c2ccccc2)n1`, the growth was 104%.
Regarding `CCCCCCCCCCOC(c1ccccc1)c1ccccc1`, the growth was 81.4%.
With `CCOC(=O)C(Br)=P(c1ccccc1)(c1ccccc1)c1ccccc1`, the growth was 94.2%.
For the compound `COc1ccc2nc3ccccc3c(NCc3ccc(C)cc3)c2c1`, the growth is 0.0372% (active).
Regarding `NS(=O)(=O)c1cnccc1-n1ccc(=O)c(S(N)(=O)=O)c1`, the growth is 55.9%.
On to `COc1cc(C2CC(c3ccc(Nc4nc(NCCO)nc(NCCO)n4)cc3)=NN2c2cc(Cl)cc(Cl)c2)cc(OC)c1OC` (stereo not given), for which the growth was -5.04% (active).
With `C=CCNC(=S)N/C=C(/C(=O)c1ccccc1)c1ccccc1`, the growth is 101%.
